Sampled rows, rich in hits. Any-hit rate of the full collection: about 7.1%.
S2 tox: Viability Counterscreen for Primary qHTS for Inhibitors of ATXN expression | S2 cells (HEK-293 line with an ATXN2-luciferase reporter) viability, CellTiter-Fluor protease fluorescence, 24 h | Potency, µM (doses to about 56.7 µM), actives largely listed as cytotoxic | 0.49% of 400,000 active | AID 651635, 2014; further: potency means the concentration at half of the fitted maximal effect; nearly all actives have a fitted effect of over 40% in size
PINK1 modulator: A Quantitative High throughput Screen to Identify Chemical Modulators of PINK1 Expression; PINK1 immunofluorescence, high-content cytometry, 24 h; Potency, µM (top dose mostly 76.6 µM), without a hit: at the top dose activation (PINK1 increase), usual class: activators; 0.2% of 410,000 active; AID 624263, 2012; active means well fitted activation curve with a large enough effect; inconclusive means small, poorly fitted or top-dose-only effect; cell line not stated here; further: potency means the concentration at half of the fitted maximal effect; % of control where 0% means no effect; nearly all actives have a fitted effect of over 65% in size
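Cells are seeded, rested 12 hours, then given compound at five concentrations or DMSO for 24 hours. After fixation, blocking and antibody staining, PINK1 amount and mitochondrial localization are scored; CCCP serves as control.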
SW480 rereplic: A quantitative high throughput screen for small molecules that induce DNA re-replication in SW480 colon adenocarcinoma cells. Potency, µM (highest dose often 46.1 µM), for inactives: at the highest dose re-replication activation, usual class: activators. 1.8% of 340,000 active. AID 624297, 2012. SW480 DNA re-replication, Hoechst DNA content imaging, 48 h; further: potency means the concentration at half of the fitted maximal effect; % of control where 0% means no effect; nearly all actives have a fitted effect of over 55% in size
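Per well, 250 cells were exposed to pinned compound for 48 hr. Nuclear DNA was visualised with Hoechst (40 min, 37 C) and total object intensity recorded by fluorescence scanning.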
ATXN2 expr inh: Primary qHTS for Inhibitors of ATXN expression. HEK-293 ATXN2-luciferase reporter, luminescence, 24 h. Potency, µM (titrated, usually from 57 µM), for inactives: top-dose activity change, negative = inhibition, usual class: inhibitors. 0.72% of 360,000 active; further: potency means the concentration at half of the fitted maximal effect; on the % scale 0 is the no-effect control and ±100 the full control effect; nearly all actives have a fitted effect of over 55% in size
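ATXN2-luciferase reporter cells (luciferase flanked by upstream and downstream ATXN2 gene portions) were treated 24 h at 37 °C with compounds at up to 57 uM. SteadyGlo luminescence gave expression; GF-AFC fluorescence gave viability.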
IL1B secr inh: qHTS for Inhibitors of Inflammasome Signaling: IL-1-beta AlphaLISA Primary Screen. THP-1 LPS/ATP IL-1B secretion, AlphaLISA, 16 h; active compounds read low. 4.7% of 360,000 active. AID 743279, 2014. activity change, % at 57.5 µM; in the data active means activity change below about -50%; inconclusive means mostly about -30% to -49%; further: on the % scale 0 is the no-effect control and ±100 the full control effect
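THP-1 cells pretreated 1 hr with compounds (up to 57.5 uM final), then stimulated with LPS (250 ng/mL final) plus ATP (1.25 mM final); secreted IL-1B measured by AlphaLISA after 16 hr, decreased signal indicating inhibition.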
MCF10A rerep: A quantitative high throughput screen for small molecules that induce DNA re-replication in MCF 10a normal breast cells; Potency, µM (titrated, usually from 46.1 µM), without a hit: at the highest dose activity, positive = re-replication, most hits filed as activators; MCF 10A DNA re-replication, Hoechst nuclear intensity, 48 h; AID 624296, 2012; 2.9% of 350,000 active; further: potency means the concentration at half of the fitted maximal effect; % of control where 0% means no effect; nearly all actives have a fitted effect of over 50% in size
Numbers without * were called inactive; i = inactive; ? = inconclusive; / = no result shown; ! = a repeat was not active; [ ] = remark or other dose. Unless noted, the call rests on the fitted dose curve; in most records, active means well fitted curve in the direction sought with a large enough effect; inconclusive means small, poorly fitted or top-dose-only effect, or another doubt; inactive means no such curve, though single readings can be large; an effect the other way counts as inactive or inconclusive.

SMILES	S2 tox	PINK1 modulator	SW480 rereplic	ATXN2 expr inh	IL1B secr inh	MCF10A rerep
Cc1cccc(N2C(=O)C(Oc3ccc(Cl)cc3Cl)C2C=O)c1C (centres undefined)	?	2%	?	?	-89*	18µM*
CCCCSc1nnc2n(-c3cccc(C)c3)c(=O)c3c4c(sc3n12)CCCC4	?	0%	/	4%	/	/
O=C1COc2ccc(S(=O)(=O)CCC(=O)N3CCN(c4cccc(Cl)c4)CC3)cc2N1	i	0%	39%	/	41	16%
c1ccc(-c2nc(-c3ccncc3)no2)cc1	i	0%	-1%	57%	13	0%
CN(C)c1ccc(/C=C(/C(=O)c2ccc(Cl)cc2Cl)n2cncn2)cc1	i	5%	18µM*	-23%	-10	?
COCCN(C)C(=O)c1cnn(-c2nccc(-c3cc(C)sc3C)n2)c1C	i	0%	/	/	/	/
CCOc1cc(-c2ccc3c(c2)OCO3)cc(=[O+]CC)c2c(C)oc(C)c12	/	-1%	/	/	/	/
COc1cc(/C=C/C(=O)OCC(=O)Nc2ccccc2Sc2ccc(Cl)cc2)ccc1O	?	?	13%	?	?	21µM*
Cc1ccccc1N(C)C(=O)c1noc2c1COc1ccccc1-2	/	2%	/	/	/	/
CCC(C)NC(=O)c1c(N)n(/N=C/c2ccccn2)c2nc3ccccc3nc12 (centres undefined)	i	-18%[38.3 µM]	16µM*	-2%	-83*	?
COc1ccc(OCc2cccc(C(=O)Nc3ccc(CN4CCCCC4)cc3)c2)cc1	i	1%	?	-30%	-16	?
CCc1nnc(NC(=O)c2oc3ccc(Br)cc3c2C)s1	i	2%	-4%	9%	-17	21µM*
COc1ccc2c(c1)CC=C1C2CCC2(C)C(=O)C(=NO)CC12 (centres undefined)	i	-2%	?	-5%	-88*	?
c1ccc2c(c1)CCN(c1ncnc3c1[nH]c1ccccc13)C2	?	3%	?	?	-84*	?
CCN(CC)CCCNC(=O)c1ccc2c3n(nc2c1)-c1ccc(Cl)cc1CO3	?	1%	22%	?	-60*	-4%
Cc1c(C(=O)N(C)Cc2nc3ccccc3c(=O)[nH]2)oc2ccccc12	?	11%	16µM*	-25%	19	10µM*
COc1ccc2c(c1OC)C(=O)N1c3ccccc3COC21 (centres undefined)	i	-2%	-1%	49%	-10	14%
COc1ccc(-c2n(Cc3ccccc3)c3ccccc3[n+]2Cc2ccccc2)cc1	i	11µM*	?	?	-87*	4%
Cc1ccc(CN2C(=O)C(C)Oc3ccc(C)cc32)cc1 (centres undefined)	i	1%	/	4%	-2	/
O=C1NC(=S)S/C1=C\c1cc(Cl)ccc1Cl	i	?	-10%	9%	-16	?
COc1cccc(CNC(C)(C)CO)c1OCc1ccc(Cl)cc1	i	0%	-5%	-17%	-57*	-2%
COC(=O)c1ccc(C2c3[nH]c4ccccc4c3C[C@H]3C(=O)N(C)CC(=O)N23)cc1 (some centres undefined)	i	1%	?	-9%	28	10%
O=C(/C=C/c1ccc(F)cc1)N1CCN(Cc2ccccc2)CC1	i	2%	-11%	48%	-26	5%
N#CC1=C(N)N2C(=C(C#N)C1c1ccc(Br)cc1)Nc1ccccc12 (centres undefined)	/	?	16µM*	?	?	2.1µM*
OC[C@@H]1CN(Cc2cccnc2)C[C@H](n2cnc3c(N4CCN(c5ccccc5)CC4)ncnc32)O1	i	5%	/	-19%	-79*	/
SMILES	S2 tox	PINK1 modulator	SW480 rereplic	ATXN2 expr inh	IL1B secr inh	MCF10A rerep
COc1ccc(O)c(/C=N/NC(=O)c2c(C)nnn2-c2nonc2N)c1	i	0%	7.3µM*	?	38	1%
Cc1nc2c(O)c3c(c(O)c2nc1C)C1C=CC3CC1	5.6µM*	-1%	3.3µM*	28µM*	0	5.2µM*
CCOC(=O)c1ccc(OCC2c3cc(OC)c(OC)cc3CCN2C(=O)Cc2ccc(F)cc2)cc1 (centres undefined)	i	-5%	/	-10%	/	/
Cc1cc(C)c(S(=O)(=O)Nc2ccc3c4c(cccc24)CC3)c(C)c1	?	15%	?	-31%	10	0.37µM*
COc1ccc(CCNC(=O)c2cc3c(=O)n4ccccc4nc3n(CCN3CCOCC3)c2=N)cc1	i	2%	23µM*	?	-9	21µM*
COc1ccccc1C(=O)Nc1nc2nc(C)c(Cc3ccccc3)c(=O)n2[nH]1	i	1%	/	0%	/	/
COc1ccc(Cn2c(CO)cnc2SCc2ccc(C)cc2)cc1	i	0%	/	48%	/	/
N#Cc1nc(-c2ccc(F)cc2)oc1NCc1cccc2c1OCO2	i	2%	-16%	12%	8	-1%
